# Assay results published in publication PMC11062922 (Nature Chemical Biology, 2023).
# Read-outs that look alike come from different tables or passages of the source.
# Key:
# PKN3 [1] = settings: hek293t cells
# PKN1 = test system: PKN1; set-up: species or system human, MV4-11 + K-562 + COLO205 + SK-N-BE2 + OVCAR-8; settings: read-out: apparent Kd, n = 1
# PKN3 [2] = test system: PKN3; set-up: species or system human, MV4-11 + K-562 + COLO205 + SK-N-BE2 + OVCAR-8; settings: read-out: apparent Kd, n = 1;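 as to IC50: NanoBRET target engagement in HEK293T cells transiently expressing full-length PKN3 with C-terminal NanoLuc, displacement of fluorescent tracer K5 (500 nM), BRET read after 2 h equilibration at 37 °C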
# AAK1 = test system: AAK1; set-up: species or system human, MV4-11 + K-562 + COLO205 + SK-N-BE2 + OVCAR-8; settings: read-out: apparent Kd, n = 1
# BMP2K = test system: BMP2K; set-up: species or system human, MV4-11 + K-562 + COLO205 + SK-N-BE2 + OVCAR-8; settings: read-out: apparent Kd, n = 1
# CLK1 = test system: CLK1; set-up: species or system human, MV4-11 + K-562 + COLO205 + SK-N-BE2 + OVCAR-8; settings: read-out: apparent Kd, n = 1
# CLK4 = test system: CLK4; set-up: species or system human, MV4-11 + K-562 + COLO205 + SK-N-BE2 + OVCAR-8; settings: read-out: apparent Kd, n = 1
# CSNK2A1;CSNK2A3 = test system: CSNK2A1;CSNK2A3; set-up: species or system human, MV4-11 + K-562 + COLO205 + SK-N-BE2 + OVCAR-8; settings: read-out: apparent Kd, n = 1
# CSNK2A2 = test system: CSNK2A2; set-up: species or system human, MV4-11 + K-562 + COLO205 + SK-N-BE2 + OVCAR-8; settings: read-out: apparent Kd, n = 1
# FLT4 = test system: FLT4; set-up: species or system human, MV4-11 + K-562 + COLO205 + SK-N-BE2 + OVCAR-8; settings: read-out: apparent Kd, n = 1
# GAK = test system: GAK; set-up: species or system human, MV4-11 + K-562 + COLO205 + SK-N-BE2 + OVCAR-8; settings: read-out: apparent Kd, n = 1
# GSK3A = test system: GSK3A; set-up: species or system human, MV4-11 + K-562 + COLO205 + SK-N-BE2 + OVCAR-8; settings: read-out: apparent Kd, n = 1
# GSK3B = test system: GSK3B; set-up: species or system human, MV4-11 + K-562 + COLO205 + SK-N-BE2 + OVCAR-8; settings: read-out: apparent Kd, n = 1
# MELK = test system: MELK; set-up: species or system human, MV4-11 + K-562 + COLO205 + SK-N-BE2 + OVCAR-8; settings: read-out: apparent Kd, n = 1
# NUAK1 = test system: NUAK1; set-up: species or system human, MV4-11 + K-562 + COLO205 + SK-N-BE2 + OVCAR-8; settings: read-out: apparent Kd, n = 1
# PAK4 = test system: PAK4; set-up: species or system human, MV4-11 + K-562 + COLO205 + SK-N-BE2 + OVCAR-8; settings: read-out: apparent Kd, n = 1
# PRKAG1 = test system: PRKAG1; set-up: species or system human, MV4-11 + K-562 + COLO205 + SK-N-BE2 + OVCAR-8; settings: read-out: apparent Kd, n = 1
# Q6ZSR9 = Q6ZSR9 (human, UniProt Q6ZSR9); set-up: species or system MV4-11 + K-562 + COLO205 + SK-N-BE2 + OVCAR-8; settings: read-out: apparent Kd, n = 1
# RET = test system: RET; set-up: species or system human, MV4-11 + K-562 + COLO205 + SK-N-BE2 + OVCAR-8; settings: read-out: apparent Kd, n = 1
# SIK2 = test system: SIK2; set-up: species or system human, MV4-11 + K-562 + COLO205 + SK-N-BE2 + OVCAR-8; settings: read-out: apparent Kd, n = 1
# [3] = compound concentrations:100 nM and 1000 nM (sheet 'Samples')
# Sequence of Q6ZSR9 (Q6ZSR9 whole entry, looked up): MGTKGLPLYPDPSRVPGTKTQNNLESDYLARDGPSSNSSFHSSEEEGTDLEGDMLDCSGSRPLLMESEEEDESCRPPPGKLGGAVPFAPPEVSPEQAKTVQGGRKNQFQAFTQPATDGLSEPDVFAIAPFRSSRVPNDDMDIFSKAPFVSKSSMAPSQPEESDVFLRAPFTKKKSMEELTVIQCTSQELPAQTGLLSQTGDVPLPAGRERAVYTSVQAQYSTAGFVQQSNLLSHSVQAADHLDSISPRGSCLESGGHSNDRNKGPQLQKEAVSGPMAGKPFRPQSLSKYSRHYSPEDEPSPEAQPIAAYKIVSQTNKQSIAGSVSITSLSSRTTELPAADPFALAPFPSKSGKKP
compound,measurement,setting,value
LY3009120,IC50,"PKN3 [1]; read-out: Average, SD, n = 4",513 nM
same,IC50,PKN3 [1]; read-out: Rep 1,538 nM
same,IC50,PKN3 [1]; read-out: Rep 2,1230 nM
same,IC50,PKN3 [1]; read-out: Rep 3,112 nM
same,IC50,PKN3 [1]; read-out: Rep 4,173 nM
CCn1c(-c2nonc2N)nc2c(C#CCN)ncc(OCCCN)c21.O=C(O)C(F)(F)F [GSK561866B],potency estimated from few doses,"PKN1; compound concentrations: 100 nM and 1000 nM (sheet 'Samples'), CATDS: 0.15879588217707499",65.5 nM
same,potency estimated from few doses,"PKN3 [2]; compound concentrations: 100 nM and 1000 nM (sheet 'Samples'), CATDS: 0.49894757840635401",5.21 nM
same,IC50,"PKN3 [1]; read-out: Average, SD, n = 4",7970 nM
same,IC50,PKN3 [1]; read-out: Rep 1,13000 nM
same,IC50,PKN3 [1]; read-out: Rep 2,11200 nM
same,IC50,PKN3 [1]; read-out: Rep 3,4910 nM
same,IC50,PKN3 [1]; read-out: Rep 4,2820 nM
COc1ccc(Nc2ncc(C#N)c(Nc3ccccc3C(N)=O)n2)cc1N1CCN(C)CC1.Cl [GSK1558669A],potency estimated from few doses,"AAK1; compound concentrations: 100 nM and 1000 nM (sheet 'Samples'), CATDS: 1.0489274011292E-2",164 nM
same,potency estimated from few doses,"BMP2K; compound concentrations: 100 nM and 1000 nM (sheet 'Samples'), CATDS: 9.7460630022759408E-3",204 nM
same,potency estimated from few doses,"CLK1; compound concentrations: 100 nM and 1000 nM (sheet 'Samples'), CATDS: 1.6853937375741E-2",52 nM
same,potency estimated from few doses,"CLK4; compound concentrations: 100 nM and 1000 nM (sheet 'Samples'), CATDS: 1.78351826711012E-2",46.4 nM
same,potency estimated from few doses,"CSNK2A1;CSNK2A3; compound concentrations: 100 nM and 1000 nM (sheet 'Samples'), CATDS: 3.32003717220812E-2",15.7 nM
same,potency estimated from few doses,"CSNK2A2; compound concentrations: 100 nM and 1000 nM (sheet 'Samples'), CATDS: 5.84237607609163E-2",7.02 nM
same,potency estimated from few doses,"FLT4; compound concentrations: 100 nM and 1000 nM (sheet 'Samples'), CATDS: 6.1594984322683802E-2",6.55 nM
same,potency estimated from few doses,"GAK; compound concentrations: 100 nM and 1000 nM (sheet 'Samples'), CATDS: 7.1387437274862903E-3",650 nM
same,potency estimated from few doses,"GSK3A; compound concentrations: 100 nM and 1000 nM (sheet 'Samples'), CATDS: 2.2002232250464899E-2",31.1 nM
same,potency estimated from few doses,"GSK3B; compound concentrations: 100 nM and 1000 nM (sheet 'Samples'), CATDS: 2.1185466534455601E-2",33.3 nM
same,potency estimated from few doses,"MELK; compound concentrations: 100 nM and 1000 nM (sheet 'Samples'), CATDS: 6.9590061702447499E-3",733 nM
same,potency estimated from few doses,"NUAK1; compound concentrations: 100 nM and 1000 nM (sheet 'Samples'), CATDS: 1.9495800971078701E-2",39 nM
same,potency estimated from few doses,"PAK4; compound concentrations: 100 nM and 1000 nM (sheet 'Samples'), CATDS: 1.03985583586522E-2",168 nM
same,potency estimated from few doses,"PRKAG1; compound concentrations: 100 nM and 1000 nM (sheet 'Samples'), CATDS: 1.48267658268137E-2",68.5 nM
same,potency estimated from few doses,"Q6ZSR9; compound concentrations: 100 nM and 1000 nM (sheet 'Samples'), CATDS: 1.17172228407674E-2",121 nM
same,potency estimated from few doses,"RET; compound concentrations: 100 nM and 1000 nM (sheet 'Samples'), CATDS: 1.6777420038619099E-2",52.5 nM
same,potency estimated from few doses,"SIK2; compound concentrations: 100 nM and 1000 nM (sheet 'Samples'), CATDS: 3.5509703257123403E-2",14.1 nM
CC(C)N1CCC(n2cnc(-c3ccc(F)cc3)c2-c2ccnc(N)n2)CC1 [SB-223132],potency estimated from few doses,AAK1; [3],730 nM
same,potency estimated from few doses,BMP2K; [3],531 nM
same,potency estimated from few doses,CLK1; [3],572 nM
same,potency estimated from few doses,CLK4; [3],686 nM
same,potency estimated from few doses,CSNK2A1;CSNK2A3; [3],1070 nM
same,potency estimated from few doses,CSNK2A2; [3],1400 nM
same,potency estimated from few doses,FLT4; [3],968 nM
same,potency estimated from few doses,GAK; [3],333 nM
same,potency estimated from few doses,GSK3A; [3],359 nM
same,potency estimated from few doses,GSK3B; [3],441 nM
same,potency estimated from few doses,NUAK1; [3],1160 nM
same,potency estimated from few doses,PAK4; [3],726 nM
same,potency estimated from few doses,PKN1; [3],1440 nM
same,potency estimated from few doses,PKN3 [2]; [3],1010 nM
same,potency estimated from few doses,PRKAG1; [3],884 nM
same,potency estimated from few doses,Q6ZSR9; [3],581 nM
same,potency estimated from few doses,RET; [3],579 nM
same,potency estimated from few doses,SIK2; [3],700 nM
CSc1c(C2=C(c3cn(C)c4ccccc34)C(=O)NC2=O)c2ccccc2n1C [RO0317340-000],potency estimated from few doses,"AAK1; compound concentrations: 100 nM and 1000 nM (sheet 'Samples'), CATDS: 1",1170 nM
CCn1c(-c2nonc2N)nc2c(C#CC(C)(C)O)nc(OCCNC)cc21.Cl [GSK949675A],potency estimated from few doses,GSK3A; [3],70.4 nM
same,potency estimated from few doses,GSK3B; [3],91.5 nM
same,potency estimated from few doses,PAK4; [3],736 nM
same,potency estimated from few doses,PKN1; [3],675 nM
same,potency estimated from few doses,PKN3 [2]; [3],2.48 nM
same,IC50,"PKN3 [1]; read-out: Average, SD, n = 4",669 nM
same,IC50,PKN3 [1]; read-out: Rep 1,1950 nM
same,IC50,PKN3 [1]; read-out: Rep 2,441 nM
same,IC50,PKN3 [1]; read-out: Rep 3,149 nM
same,IC50,PKN3 [1]; read-out: Rep 4,136 nM
CONC1=NC(=O)/C(=C/c2ccc3ncccc3c2)S1 [RO4613269-000],potency estimated from few doses,"CSNK2A1;CSNK2A3; compound concentrations: 100 nM and 1000 nM (sheet 'Samples'), CATDS: 0.42776292921510001",58.1 nM
same,potency estimated from few doses,"CSNK2A2; compound concentrations: 100 nM and 1000 nM (sheet 'Samples'), CATDS: 0.433008345682735",56.8 nM
O=C1NC(=O)C(N2CCc3ccccc32)=C1c1ccccc1Cl [SB-373598],potency estimated from few doses,AAK1; [3],284 nM
same,potency estimated from few doses,BMP2K; [3],478 nM
same,potency estimated from few doses,CLK1; [3],275 nM
same,potency estimated from few doses,CLK4; [3],246 nM
same,potency estimated from few doses,CSNK2A1;CSNK2A3; [3],315 nM
same,potency estimated from few doses,CSNK2A2; [3],301 nM
same,potency estimated from few doses,FLT4; [3],478 nM
same,potency estimated from few doses,GAK; [3],167 nM
same,potency estimated from few doses,GSK3A; [3],104 nM
same,potency estimated from few doses,GSK3B; [3],177 nM
same,potency estimated from few doses,MELK; [3],1000 nM
same,potency estimated from few doses,NUAK1; [3],287 nM
same,potency estimated from few doses,PAK4; [3],298 nM
same,potency estimated from few doses,PKN1; [3],1180 nM
same,potency estimated from few doses,PKN3 [2]; [3],566 nM
same,potency estimated from few doses,PRKAG1; [3],215 nM
same,potency estimated from few doses,Q6ZSR9; [3],280 nM
same,potency estimated from few doses,RET; [3],239 nM
same,potency estimated from few doses,SIK2; [3],192 nM
